# Compound activity deposited in PubChem BioAssay by several laboratories.
# Bead autofluor – compound fluorescence in toxin protease inhibitor counterscreen; compound autofluorescence counterscreen, microsphere flow cytometry; active compounds read high; fluorescence intensity (concentration not given with the values); 360,000 compounds, 3.1% hits; in the data active means fluorescence intensity above about 16000; inconclusive means no clear call, values can overlap the other calls
# Anthrax LF prot – Bacillus anthracis LF protease inhibitors, primary screen, biochemical, multiplex microsphere, MLPCN library; 360,000 compounds, 0.12% hits; AID 588501, 2011; Lethal factor (Bacillus anthracis), P15917; multiplex microsphere protease cleavage assay; inhibition, % at 10 µM; further: plate controls were buffer without enzyme for full effect and enzyme alone for no effect
# Target sequence (P15917 whole entry, looked up): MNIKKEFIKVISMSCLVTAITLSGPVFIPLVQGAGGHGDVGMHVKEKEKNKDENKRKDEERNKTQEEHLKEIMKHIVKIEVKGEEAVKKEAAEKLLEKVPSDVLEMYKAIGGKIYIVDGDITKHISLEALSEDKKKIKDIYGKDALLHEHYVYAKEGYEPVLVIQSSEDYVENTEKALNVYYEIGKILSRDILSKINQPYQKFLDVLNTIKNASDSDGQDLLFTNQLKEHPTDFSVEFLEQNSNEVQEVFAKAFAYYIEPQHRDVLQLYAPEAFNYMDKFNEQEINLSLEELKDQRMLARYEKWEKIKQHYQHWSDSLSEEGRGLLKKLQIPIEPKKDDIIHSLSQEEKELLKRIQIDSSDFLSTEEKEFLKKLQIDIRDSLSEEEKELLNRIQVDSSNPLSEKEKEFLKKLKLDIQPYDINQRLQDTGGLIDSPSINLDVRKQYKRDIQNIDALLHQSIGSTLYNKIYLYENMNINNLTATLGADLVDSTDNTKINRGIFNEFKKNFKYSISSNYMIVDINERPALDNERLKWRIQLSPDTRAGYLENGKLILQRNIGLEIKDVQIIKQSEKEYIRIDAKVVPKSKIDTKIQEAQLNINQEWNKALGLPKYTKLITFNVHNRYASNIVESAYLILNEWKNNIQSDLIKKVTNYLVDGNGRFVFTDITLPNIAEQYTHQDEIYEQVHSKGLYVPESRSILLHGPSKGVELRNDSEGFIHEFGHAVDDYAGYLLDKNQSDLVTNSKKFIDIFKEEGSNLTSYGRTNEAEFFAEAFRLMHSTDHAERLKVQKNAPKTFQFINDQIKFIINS
# BoNT A protease – BoNT/A light chain protease inhibitors, primary screen, biochemical, flow cytometry, MLPCN library. Botulinum neurotoxin type A light chain protease (Clostridium botulinum A str. ATCC 3502). multiplex microsphere protease substrate cleavage. inhibition, % at 10 µM. 360,000 compounds, 0.17% hits. AID 588499, 2011; further: plate controls were buffer without enzyme for full effect and enzyme alone for no effect
# BoNT-F LC inh – BoNT/F light chain protease inhibitors, primary screen, biochemical, flow cytometry, MLPCN library; Botulinum neurotoxin type F light chain protease (Clostridium botulinum); inhibition, % at 10 µM; 360,000 compounds, 0.22% hits; Multiplex microsphere protease cleavage assay; in the data active means inhibition above about 35%, passing the limit was not always enough; inconclusive means no clear call, values can overlap the other calls; further: plate controls were buffer without enzyme for full effect and enzyme alone for no effect
# CCHF vOTU inh – CCHFV vOTU protease inhibitors, primary screen, biochemical, Pep-AMC substrate, fluorescence; 370,000 compounds, 0.55% hits; inhibition, % at 11.5 µM; AID 651958, 2012; Crimean-Congo hemorrhagic fever virus L polyprotein viral ovarian tumor (vOTU) protease …; in the data active means inhibition above about 30%; further: 0% = vehicle wells with enzyme and 100% = no enzyme wells
# 3CLpro inhibitor – SARS-CoV 3CLpro protease inhibitors, primary screen, biochemical, quenched FRET. recombinant SARS-CoV 3CLpro, quenched FRET peptide cleavage. inhibition, % at 6 µM. 290,000 compounds, 0.14% hits. Replicase polyprotein 1ab (Severe acute respiratory syndrome coronavirus), P0C6X7; in the data active means inhibition above about 12%
# An asterisk follows results filed as active; ? = inconclusive; . = no result given. Rows were chosen to be rich in hits. Some 3.9% of all compounds tested hit in one or more screens of this group. Unless noted, no stated cut-off is given here; in the data, active means inhibition above about 30%; inconclusive means no clear call, values can overlap the other calls; inactive means below that.
SMILES,Bead autofluor,Anthrax LF prot,BoNT A protease,BoNT-F LC inh,CCHF vOTU inh,3CLpro inhibitor
CC(CS(=O)(=O)c1ccc2ccccc2c1)N1CCN(C2CCCCC2)CC1 (centres undefined),.,.,.,.,.,2
CCOC(=O)[C@]12CCC=C1N(Cc1ccc(Cl)cc1Cl)C(=O)[C@H](CC(=O)NCc1cccc(C(F)(F)F)c1)C2,5637,-1,0,-2,26,.
Cc1ccc(OCCn2c(C3CC(=O)N(Cc4ccccc4)C3)nc3ccccc32)cc1 (centres undefined),4297,-5,0,-10,14,2
O=S(=O)(c1ccc(NC(=S)N/N=C/c2ccc(Oc3ccccc3)cc2)cc1)N1CCOCC1,1982,-3,0,-7,-2,-4
O=C(NCc1nc2ccccc2[nH]1)c1cccc(S(=O)(=O)N2CCOCC2)c1,22223*,1,0,-1,14,3
Cc1cccc(N2C(=O)CC(N3CCN(c4cccc(C(F)(F)F)c4)CC3)C2=O)c1 (centres undefined),20300*,0,?,-2,4,-2
O=C(Cn1c(C(=O)NCCCN2CCOCC2)cc2sccc21)c1ccccc1,24194*,-2,-3,-2,-13,2
O=c1[nH]c(CN2CCN(S(=O)(=O)/C=C/c3ccccc3)CC2)nc2ccccc12,3972,-6,1,0,-4,4
Cc1ccc2c(c1)N(C(=O)CCC(=O)NCc1cccc(Br)c1)CC(C)O2 (centres undefined),4498,-14,0,-4,-5,-4
O=C(CN1C(=O)c2ccccc2S1(=O)=O)N1CCCCC1,3004,20,-3,-7,2,2
Cc1nnc(N2CCCC(C(=O)NCc3cccc(F)c3)C2)c2nn(-c3ccccc3)c(C)c12 (centres undefined),16533*,4,-3,19,-17,2
COc1ccccc1-c1nnc(SCC(=O)Nc2c(Cl)cccc2Cl)o1,19236*,-2,3,4,5,2
Cc1cc(=O)oc2cc(OCC3CC(c4ccc(Cl)cc4)=NO3)ccc12 (centres undefined),22029*,-1,0,0,-14,2
CCC(CC)NC(=O)COC(=O)c1ccc(OCC(=O)Nc2ccccc2OC)c(OC)c1,21089*,-2,?,7,-12,8
Cc1ccc(-n2nc3c(c2NC(=O)c2c(-c4ccccc4Cl)noc2C)CS(=O)(=O)C3)c(C)c1,23658*,-2,?,-3,0,1
COc1ncnc2c1oc1nc(CC(C)C)c3c(c12)CC(C)(C)OC3,23399*,-5,0,-2,1,1
O=C1CC(c2ccco2)CC(O)=C1C=Nc1ccc(Br)cc1 (centres undefined),4173,-4,0,-7,7,2
COc1ccccc1N1CCN(C(=O)c2cc(-c3ccc(Cl)cc3)on2)CC1,24151*,-3,-3,-5,-4,-7
CCC(=O)N1CCc2cc(S(=O)(=O)NCCc3ccc(S(N)(=O)=O)cc3)ccc21,5333,0,0,-4,8,3
CCOC(=O)c1sc(-c2ccc(OC)cc2)cc1N,2500,-6,0,0,-2,0
Oc1ccc(Cl)cc1C1=NCCNC(C(F)(F)C(F)F)=C1,22480*,-2,0,1,13,-2
Cc1nn(C)c(=O)n1-c1ccccc1,3995,-6,-1,-2,-4,4
O=C(c1cccs1)N(CC1CCCO1)c1nc(-c2ccccc2)cs1 (centres undefined),23325*,0,-1,-2,4,-3
COc1ccc(C(=O)Nc2cc([N+](=O)[O-])ccc2N2CCN(C)CC2)cc1,19500*,-4,2,0,-2,0
CCOc1ccc(CCNC(=O)COc2cccc(-n3cnnn3)c2)cc1OCC,6578,-2,-2,-2,2,.
SMILES,Bead autofluor,Anthrax LF prot,BoNT A protease,BoNT-F LC inh,CCHF vOTU inh,3CLpro inhibitor
CC(CC(=O)NC1CCSC1=O)c1ccccc1 (centres undefined),11715,-2,-2,-13,-28,1
O=C(c1ccc(Cl)c(Cl)c1)c1cnc(Nc2ccccc2)s1,16510*,-1,0,-1,-3,-3
COc1ccc(C2=NO[C@@H]3C(=O)N(c4c(C)cccc4C)C(=O)[C@H]23)cc1OC,22305*,-2,?,0,16,7
C=CCn1c(SC(C)C(=O)NCc2ccc3c(c2)OCO3)nc2scc(-c3ccccc3)c2c1=O (centres undefined),16316*,1,1,1,5,-4
Cc1ccc(NC(=S)N2CCN(S(C)(=O)=O)CC2)cc1,4862,-3,-1,-2,-4,-2
OC(c1ccc(F)c(F)c1)c1nc(-c2cccc3cccnc23)cs1 (centres undefined),3609,3,0,2,23,.
CN(CC(=O)Nc1sccc1C#N)S(=O)(=O)c1ccc(F)cc1,.,.,.,.,-3,.
CCCN1CCS(=O)(=O)N(Cc2cn(Cc3ccc(Cl)cc3)nn2)C(C(=O)OC)C1 (centres undefined),.,.,.,.,-1,.
COc1cccc(C(=O)NC2=NCCS2)c1OC,19499*,-7,?,-1,-9,-1
O=C(NCC(F)(F)F)Nc1ccccn1,19809*,-2,?,0,-7,0
CN(CCc1ccccn1)C(=O)Nc1ccc(Cl)cc1,17188*,-1,-2,-1,-6,-3
O=C(COC(=O)Cc1ccccc1)Nc1ncc(Cl)cc1Cl,3757,0,0,-7,8,1
OC(CNC1CCCC1)COc1c(F)cc(Br)cc1F (centres undefined),16538*,-4,0,0,-1,3
O=C(CSc1nccc(=O)[nH]1)Nc1ccc(F)c(Cl)c1,24003*,0,?,0,11,5
Cc1cc(C)nc(N2CCC(C(=O)Nc3nnc(C)s3)CC2)n1,18862*,-12,?,2,-8,2
O=C(c1ccc2c(c1)OCO2)N1CCC2(CC1)Oc1ccc(Cl)cc1C(=O)C21CC(c2ccccc2)=NO1 (centres undefined),4021,-2,0,-4,1,.
O=C(OCC(=O)N1CCCc2ccccc21)c1ccc(Br)o1,2487,1,0,3,6,-3
COC(=O)c1sc(=S)n(-c2cc(F)ccc2F)c1N,19767*,0,-1,-2,1,2
NC(=O)c1c(NC(=O)Cc2ccccc2)sc2c1CCN(Cc1ccccc1)C2,5547,-2,-1,-5,0,-2
Clc1ccc(Sc2oc(/C=N/n3cnnc3)cc2Br)cc1,19698*,1,2,3,0,2
Cc1oc2c(cc(NS(=O)(=O)c3ccc(C(C)C)cc3)c3ccccc32)c1C(=O)O,5582,-2,0,-2,27,-1
CC1CN(c2ccccn2)C(C)CN1C(=S)Nc1ccccc1 (centres undefined),3681,-2,0,-2,-2,.
